# Records with an inconclusive call do not appear. Where a call stands in place of a potency, no number is given. Activity calls are given as the source filed them. Calls follow the shape of the full dose curve.
# Experiment: S16 Schwann cell PMP22 intronic element beta-lactamase assay (AID 624044); also: nearly all actives have a fitted effect of over 15% in size
# Settings: S16 rat Schwann cells, PMP22 element beta-lactamase FRET, 24 h; series mostly up to 17.1 µM
# Source text: Description: Charcot-Marie-Tooth-Association [CMTA] National Center for Advancing Translational Sciences [NCATS] Charcot-Marie-Tooth (CMT) disease was first characterized by Jean-Martin Charcot and Pierre Marie in France and, independently, by Howard Henry Tooth in England in 1886. CMT is one of the most common inherited neurological diseases, affecting approximately 1 in 2,500 Americans. […] The most prevalent type of CMT is known as CMT1A and caused by a duplication of the PMP22 gene which leads to over-expression of this protein. PMP22 is a glycosylated intrinsic membrane protein accounting for 2-5% of the myelin protein content, and its over-expression results in demyelination and subsequently axonal loss. A pair of cellular transcription-based assays was developed in the S16 rat Schwann cell lines (Hai, M., et al., 2002) stably transfected with orthogonal reporters - firefly luciferase (Fluc) and beta-lactamase (beta-Lac) - whose expression is driven by an intronic regulatory element of the PMP22 gene (Jones, E.A., et al., 2011) to recapitulate endogenous expression of PMP22. The current assay employs Blac as a reporter of PMP22 expression. A comprehensive library of approved drugs, the NCGC Pharmaceutical Collection (Huang, R., et al., 2011), was screened in the cross-validating platform of the orthogonal reporter assays to identify drug modulators inhibitory towards PMP22 expression. A set of counter-screens was devised to address non-specific activity of the library. An ATP-dependent CellTiter-Glo assay (developed by Promega Corp) was utilized to control cell viability. In addition, biochemical Fluc enzyme assay was performed to assess direct inhibition of the Fluc enzymatic activity. References Hai, M., Muja, N., DeVries, G.H., Quarles, R.H. and Patel, P.I. Comparative analysis of Schwann cell lines as model systems for myelin gene transcription studies. J Neurosci Res, 2002. 69(4): pp 497-508 Huang, R., Southall, N., Wang, Y., Yasgar A., Shinn P., Jadhav, A. , Nguyen, D.-T. and Austin, C.P., The NCGC pharmaceutical collection: a comprehensive resource of clinically approved drugs enabling repurposing and chemical genomics. Sci Transl Med, 2011. 3(80): p. 80ps16.
# S16 Schwann cell PMP22 intronic element beta-lactamase assay The beta-Lac-expressing S16 cells were seeded in black clear-bottom 1536 well plates at between 500-750 cells/6uL in DMEM medium containing 10% FBS, w/o phenol red. After overnight incubation at 37 degree Celsius/5% C02, 23 nL of compounds or DMSO were delivered to each well using a pin tool, followed by 24h-incubation at 37 degree Celsius/5% C02. Then one microl of LiveBLAzer FRET B/G detection mix (Invitrogen) was added to each well. An EnVision plate reader (PerkinElmer) was used to detect the dual beta-Lac output composed of fluorescence at 460nm for beta-Lac expression and FRET at 535nm for cell viability. The % signal at 535 nm was scaled to a full range of DMSO and zero and then normalized using the maximum response observed in the screen as 100% activity. The % signal at 460nm was normalized to the average readings of potassium clavulanate (a positive control) - treated cells relative to DMSO-treated cells (0% Activity). The concentration-effect curves were then classified based on curve quality (r2), response magnitude and degree of measured activity.
# Potency is read from the fitted curve at half-maximal effect.
row,Compound,Potency
1,CO[C@]1(NC(=O)C2SC(=C(C(N)=O)C(=O)O)S2)C(=O)N2C(C(=O)O)=C(CSc3nnnn3C)CS[C@H]21 (stereo not given in full),inactive
2,Cc1cccc(CN2CCN([C@@H](c3ccccc3)c3ccc(Cl)cc3)CC2)c1,inactive
3,COc1ccccc1OC[C@H](O)CO,inactive
4,COC1C=CO[C@@]2(C)Oc3c(C)c(O)c4c(O)c(c5c(nc6cc(C)ccn65)c4c3C2=O)NC(=O)/C(C)=C\C=CC(C)C(O)[C@@H](C)C(O)C(C)[C@@H](OC(C)=O)C1C (stereo not given in full),inactive
5,CN[C@H]1[C@@H](O)[C@@H](NC)[C@@H]2O[C@@]3(O)C(=O)C[C@@H](C)O[C@H]3O[C@H]2[C@H]1O,inactive
6,C[C@@H]1O[C@H](O[C@@H]2\C=C/C=C\C=C/C=C\C[C@H](C)OC(=O)/C=C\[C@H]3O[C@@H]3C[C@H](O)C[C@]3(O)C[C@@H](O)[C@@H](C(=O)O)[C@H](C2)O3)[C@@H](O)[C@H](N)[C@@H]1O (stereo in doubt),inactive
7,CC[C@H]1NC(=O)c2cc(S(N)(=O)=O)c(Cl)cc2N1,inactive
8,CC(C)=CCC[C@](C)(O)C1CC=C(C)CC1 (stereo not given in full),inactive
9,CNC1C(OC2C(O[C@@H]3C(O)C(O)[C@@H](N=C(N)N)C(O)C3N=C(N)N)OC(C)[C@@]2(O)CO)OC(CO)C(O)C1O (stereo not given in full),inactive
10,COC(=O)[C@@H]1[C@@H]2C[C@H]3c4[nH]c5cc(OC)ccc5c4CCN3C[C@@H]2C[C@H](OC(=O)/C=C\c2cc(OC)c(OC)c(OC)c2)[C@H]1OC,inactive
11,CN(C)CCn1nnnc1SCC1=C(C(=O)O)N2C(=O)[C@@H](NC(=O)Cc3csc(N)n3)[C@@H]2SC1,inactive
12,C=C1c2c(Cl)ccc(O)c2C(O)=C2C(=O)[C@@]3(O)C(O)=C(C(N)=O)C(=O)[C@@H](N(C)C)[C@@H]3[C@@H](O)[C@H]12,inactive
13,O=C(Nc1ccccc1)OC[C@H](CN1CCCCC1)OC(=O)Nc1ccccc1,inactive
14,CCCC(=O)O[C@]1(C(=O)CO)CCC2[C@@H]3CCC4=CC(=O)CC[C@]4(C)C3C(O)C[C@]21C (stereo not given in full),inactive
15,CCOC(=O)[C@H](CCc1ccccc1)N[C@@H](C)C(=O)N1[C@H](C(=O)O)C[C@H]2CCC[C@@H]21,inactive
16,CO[C@]12C(COC(N)=O)C3=C(C(=O)C(C)=C(N)C3=O)N1CC1NC12 (stereo not given in full),8.91 µM (active)
17,CC(=C(CCOP(=O)(O)O)SC(=O)c1ccccc1)N(C=O)Cc1cnc(C)nc1N,inactive
18,COC(=O)C1=C(C)NC(C)=C(C(=O)OC(C)C)[C@H]1c1cccc2nonc12,inactive
19,CC[C@H](CO)NCCN[C@@H](CC)CO,inactive
20,C#C[C@@]1(O)CC[C@@H]2[C@@H]3CCC4=C(CCC(=O)C4)[C@H]3CC[C@]21C,inactive

row,Compound,Potency
1,CC(=O)OC1CCC2C3CCc4cc(O)ccc4C3CCC12C (stereo not given),inactive
2,CCC1OC(=O)C(C)[C@@H](O[C@H]2C[C@@](C)(OC)C(O)C(C)O2)C(C)[C@@H](O[C@@H]2OC(C)CC(N(C)C)C2O)[C@@](C)(O)CC(C)C(=O)[C@@H](C)C(O)[C@]1(C)O (stereo not given in full),inactive
3,CC1C2CCC3C4CC=C5CC(N(C)C)CC[C@@]5(C)C4CC[C@@]32CN1C (stereo not given in full),inactive
4,CN1CCC[C@@H](CC2c3ccccc3Sc3ccccc32)C1,inactive
5,O=C1O[C@H](CN2CCOCC2)CN1/N=C\c1ccc([N+](=O)[O-])o1,inactive
6,NC(=O)c1ccc[n+]([C@@H]2O[C@H](COP(=O)([O-])OP(=O)(O)OC[C@H]3O[C@@H](n4cnc5c(N)ncnc54)[C@@H](O)[C@@H]3O)[C@@H](O)[C@@H]2O)c1,inactive
7,Nc1nc(NC2CC2)c2ncn([C@H]3C=C[C@@H](CO)C3)c2n1,inactive
8,CN(C)CCOC(=O)[C@@H](c1ccccc1)C1(O)CCCC1,inactive
9,COc1ccc2cc1Oc1ccc(cc1)CC1c3c(cc4c(c3Oc3cc5c(cc3OC)CCN(C)C5C2)OCO4)CCN1C (stereo not given),inactive
10,CCCC[C@H](CC)CN1CN(C[C@@H](CC)CCCC)CC(C)(N)C1,inactive
11,COc1cc2nc(N3CCN(C(=O)[C@@H]4COc5ccccc5O4)CC3)nc(N)c2cc1OC,inactive
12,C[C@@H](C(=O)O)c1ccc(C(=O)c2ccccc2)s1,inactive
13,CC[C@H](Cc1c(I)cc(I)c(N)c1I)C(=O)O,inactive
14,COc1cc2nc(N3CCN(C(=O)[C@@H]4CCCO4)CC3)nc(N)c2cc1OC,inactive
15,CC(=O)[C@@]1(O)CC[C@H]2[C@H]3C[C@@H](C)C4=CC(=O)C=C[C@]4(C)[C@@]3(F)[C@@H](O)C[C@]21C,inactive
16,CC[C@](C)(CN(C)C)OC(=O)c1ccccc1,inactive
17,CC(C)(C)NC[C@H](O)COc1cccc2c1CCC(=O)N2,inactive
18,CCC(CCC(C)C1CCC2C3CC=C4CC(O)CC[C@@]4(C)C3CC[C@@]12C)C(C)C (stereo not given in full),inactive
19,CC1(C)SC2C(N3C(=O)C(c4ccccc4)NC3(C)C)C(=O)N2C1C(=O)O (stereo not given),inactive
20,Cc1ccc(S(=O)(=O)NC(=O)NN2C[C@H]3CCC[C@@H]3C2)cc1,inactive

# Reference: PubChem BioAssay (NCATS)
